ADAM17 inh = inhibitors of human ADAM17; P78536; recombinant ADAM17, EDANS/DABCYL FRET peptide cleavage; inhibition, % at 6.95 µM; hit rate 0.83% among 370,000;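 active = inhibition above the mean of compounds lying between control limits plus 3 SD, set per campaign, cut at about 8.5% in these data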
Target sequence (P78536 215-824 limits assumed): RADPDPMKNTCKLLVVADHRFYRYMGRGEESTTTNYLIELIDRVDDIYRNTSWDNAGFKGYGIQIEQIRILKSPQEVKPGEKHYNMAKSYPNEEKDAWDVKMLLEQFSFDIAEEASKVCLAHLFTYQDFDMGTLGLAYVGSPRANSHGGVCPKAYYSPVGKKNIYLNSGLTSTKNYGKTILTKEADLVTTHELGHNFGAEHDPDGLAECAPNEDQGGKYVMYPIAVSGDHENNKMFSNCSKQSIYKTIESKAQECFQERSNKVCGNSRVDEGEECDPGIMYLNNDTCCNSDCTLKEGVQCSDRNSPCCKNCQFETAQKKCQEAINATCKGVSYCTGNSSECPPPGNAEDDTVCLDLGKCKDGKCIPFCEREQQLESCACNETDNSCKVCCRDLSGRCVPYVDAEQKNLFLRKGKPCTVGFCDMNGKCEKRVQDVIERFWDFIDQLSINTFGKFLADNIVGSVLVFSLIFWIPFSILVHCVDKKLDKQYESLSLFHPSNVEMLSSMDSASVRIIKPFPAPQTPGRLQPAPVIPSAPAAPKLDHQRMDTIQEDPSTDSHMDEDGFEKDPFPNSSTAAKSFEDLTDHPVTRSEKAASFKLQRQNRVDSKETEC
PLC-beta3 inh = PLC-beta3 (human) inhibition, primary screen. Q01970. Purified PLC-beta3, fluorogenic substrate, fluorescence. inhibition, % at 12.2 µM. hit rate 0.18% among 370,000. AID 720704; in the data active = inhibition above about 11%
Rce1 inhib = yeast Ras-converting enzyme inhibition. Q03530. yeast membranes, quenched prenylated peptide cleavage fluorescence. calls only. hit rate 0.27% among 290,000. AID 2563;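 active = fall in fluorescence gain of 50% or more versus controls, with final raw signal at or below 3038400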
ADAM10 inh = inhibitors of human ADAM10 | O14672 | recombinant ADAM10, EDANS/DABCYL FRET peptide cleavage, 3 h | hit rate 0.62% among 370,000 | inhibition, % at 7 µM;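 active = inhibition above a per-campaign cutoff equal to the mean of compounds falling between control-based bounds plus 3 SD, cut at about 20% in these data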
PLC-gamma1 inh = blocks human PLC-gamma1 enzyme activity; purified PLC-gamma1, fluorogenic substrate, fluorescence; P19174; AID 720700; inhibition, % at 12.2 µM; hit rate 0.84% among 370,000; in the data active = inhibition above about 9.5%
ADAM10 confirm = confirmation of inhibitors of human ADAM10; shares compounds with ADAM10 inh; ADAM10 QFRET peptide cleavage, EDANS fluorescence; inhibition, % at 6.95 µM; hit rate 1% among 2,100;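 active = inhibition above about 20% chosen separately for each screening run, limit read from the data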
ADAM17 ctr = ADAM17 inhibition, counter-screen for ADAM10 exosite hits; shares compounds with ADAM10 inh; ADAM17 QFRET peptide cleavage, EDANS fluorescence; inhibition, % at 6.95 µM; hit rate 0.5% among 2,100; AID 743214;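 active = mean triplicate inhibition above the solvent-only control wells' mean plus 3 SD, cut at about 12% in these data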
Numbers stand for hits; 0 = inactive; ? = inconclusive; - = no result given; + = active, no number. The list is not random: actives were taken first. Their share in the collection is about 2.1%.

SMILES | ADAM17 inh | PLC-beta3 inh | Rce1 inhib | ADAM10 inh | PLC-gamma1 inh | ADAM10 confirm | ADAM17 ctr
CCS(=O)(=O)c1nc(S(=O)(=O)c2ccc(C)cc2)c(N2CCC3(CC2)OCCO3)s1 | 0 | 0 | 0 | 0 | 0 | - | -
Cc1cccc(-c2noc(CCCC(=O)N3CCOCC3)n2)c1 | 0 | 0 | 0 | 0 | 0 | - | -
O=C(NCc1ccc(F)cc1)c1cnc(-c2ccccn2)nc1C(F)(F)F | 0 | 0 | 0 | 66.1 | 0 | 0 | 0
O=Nc1c(O)[nH]c2ccc(Cl)cc12 | 0 | 0 | 0 | 0 | 0 | - | -
O=C(Cc1cccc(C(F)(F)F)c1)Nc1ccc(S(=O)(=O)N2CCCC2)cc1 | 0 | 0 | - | 0 | 0 | - | -
O=C(Cc1cccc2ccccc12)Nc1cc(Cl)ccc1C(=O)O | 0 | 0 | 0 | 23 | 0 | 0 | 0
FC(F)Sc1ccc(NC(=S)NCC2CCCCC2)cc1 | 0 | 0 | 0 | 30.7 | 0 | 0 | 0
Oc1ccc(Cl)cc1Sc1cc(Cl)ccc1O | 0 | 0 | - | 25 | 0 | 0 | 0
CCn1cc(CNC(=O)c2cccc([N+](=O)[O-])c2)c(C)n1 | 0 | 0 | 0 | 0 | 0 | - | -
COc1ccc(N2C(=O)CSC23C(=O)N2c4c(cccc43)C(C)=CC2(C)C)cc1 (configuration not stated) | 0 | 0 | 0 | 22 | 0 | 0 | 0
COc1ccc(N2CCN(Cc3nc(N)nc(Nc4ccc(C)c(Cl)c4)n3)CC2)cc1 | 0 | 0 | 0 | 21.5 | 0 | 0 | 0
Cc1onc(-c2ccccc2Cl)c1C(=O)Nc1nnc(Cc2ccc(Cl)cc2)s1 | 0 | 0 | 0 | 23 | 0 | 0 | 0
COC(=O)C1=C(C)N(CCCC(=O)O)C(=O)NC1c1ccccc1OS(=O)(=O)c1ccccc1[N+](=O)[O-] (configuration not stated) | 0 | 0 | 0 | 0 | 0 | - | -
O=C(C(=O)N1CCC(CNC(=O)c2sc3ccccc3c2Cl)CC1)c1cccs1 | 0 | 0 | - | 0 | 0 | - | -
COCc1[nH]nc2c1C(c1ccc3c(c1)OCO3)N(c1ccc(OC)cc1)C2=O (configuration not stated) | 0 | 0 | - | 0 | 0 | - | -
O=C(O)c1cccc(NC(=S)N/N=C/c2ccccc2OCc2ccc(Br)cc2)c1 | 0 | 0 | 0 | 23 | 0 | 0 | 0
Cn1c(CSc2nc3ccccc3s2)n[nH]c1=S | 0 | 0 | 0 | 0 | 0 | - | -
O=[N+]([O-])c1ccc(-c2cnc(SCc3ccccc3Cl)[nH]2)cc1 | 0 | 0 | 0 | 20 | 0 | 0 | 0
COc1ccc(-c2cc(-c3nc4ccccn4c3NCc3ccccc3)ccc2OC)cc1 | 0 | 0 | - | 0 | 0 | - | -
CCc1cc(=O)oc2c3c(cc(OCC(=O)NCCC(=O)O)c12)OC(C)(C)CC3 | 0 | 0 | ? | 0 | 0 | - | -
Cc1onc(-c2ccccc2)c1-c1nnc(COC(=O)c2ccc(O)cc2)o1 | 0 | 0 | - | 22.0 | 0 | 0 | 0
O=C(Cc1cccc(C(F)(F)F)c1)Nc1cccc(S(=O)(=O)N2CCCC2)c1 | 0 | 0 | 0 | 20 | 0 | 0 | 0
O=C(NC1=N[C@@]2(C=C3CCCCC3n3c(=O)n(-c4ccccc4)c(=O)n32)[C@H](Cc2ccccc2)N1Cc1ccccc1)c1ccccc1 (some centres not stated) | 9.7 | 0 | - | 20 | 0 | 0 | 0
CCN(CC)CCNC(=O)c1cc(Nc2ccc(OC)c(OC)c2)nc2ccccc12 | 0 | 0 | 0 | 0 | 0 | - | -
N#Cc1nc(-c2ccco2)oc1N1CCN(C(c2ccccc2)c2ccccc2)CC1 | 0 | 0 | + | 0 | 0 | - | -
SMILES | ADAM17 inh | PLC-beta3 inh | Rce1 inhib | ADAM10 inh | PLC-gamma1 inh | ADAM10 confirm | ADAM17 ctr
COCCNC(=S)N(C)[C@H]1C[C@H]2c3cc(-c4ccccc4)ccc3CCN2C(=O)[C@H]1[C@H](C)O | 0 | 0 | - | 0 | 0 | - | -
COc1ccccc1Nc1ccc(NC(=O)c2cccc([N+](=O)[O-])c2C)cc1 | 0 | 0 | 0 | 34.8 | 0 | 0 | 0
COc1cc(C(=O)OC(C)c2ccc(F)cc2)ccc1OCC(=O)N1CCOCC1 (configuration not stated) | 0 | 0 | - | 0 | 0 | - | -
CCCS(=O)(=O)N1CCCC(c2nc(-c3cccc(OC)c3)no2)C1 (configuration not stated) | 0 | 0 | 0 | 0 | 0 | - | -
COc1ccc(N2C(=O)CSC23C(=O)N2CCCc4cccc3c42)cc1 (configuration not stated) | 0 | 0 | 0 | 0 | 0 | - | -
CC(=O)Nc1cccc(C(=O)OC(C(=O)c2ccc(C)cc2)c2ccccc2)c1 (configuration not stated) | 0 | 0 | 0 | 25 | 0 | 0 | 0
c1ccc2c(c1)CSc1ccccc1N2 | 0 | 0 | 0 | 21 | 0 | 0 | 0
CN(C)CCNc1ccc2ncn3c4ccc(O)cc4c(=O)c1c23 | 0 | 0 | - | 0 | 0 | - | -
O=C1O[C@@H](c2ccccc2)C[C@@H](O)[C@H](O)CCCCc2ccccc21 | 0 | 0 | - | 0 | 0 | - | -
O=C(NNC(=O)C12CC3CC(CC(C3)C1)C2)c1ccccn1 | 0 | 0 | 0 | 0 | 0 | - | -
O=C(Nc1ccc(Oc2ccc3ccccc3c2)cc1)c1ccco1 | 0 | 0 | 0 | 22.6 | 0 | 0 | 0
CCN(CC(=O)Nc1ccc(NC(C)=O)cc1)C(=O)CSCC(=O)Nc1ccc(C)cc1 | 0 | 0 | 0 | 0 | 0 | - | -
COc1cc(C)c(C(=O)Oc2cc(C)c(C(=O)O)c(O)c2)c(O)c1 | 0 | 0 | - | 0 | 0 | - | -
O=C(NC1CCCCN(Cc2ccc(Cl)cc2)C1=O)C(c1ccccc1)c1ccccc1 (configuration not stated) | 0 | 0 | - | 22 | 0 | 0 | 0
CN(C)CCCNC(=O)c1c(N)[nH]c(C(=O)c2ccc(Br)cc2)c1-c1ccc(Br)cc1 | 0 | 0 | - | 0 | 0 | - | -
O=C(Nc1ccc([N+](=O)[O-])cc1)N1CCc2ccccc2C1 | 0 | 0 | 0 | 22 | 0 | 0 | 0
Cc1ccc(C(=O)COC(=O)c2cccc(NC(=O)c3ccc([N+](=O)[O-])cc3[N+](=O)[O-])c2)cc1 | 0 | 0 | 0 | 25 | 0 | 0 | 0
C/C(=N\NC(=O)c1ccncc1)c1cccc(NC(=O)c2ccc(C(C)(C)C)cc2)c1 | 0 | 0 | 0 | 0 | 0 | - | -
CCOC(=O)CC(c1ccc([N+](=O)[O-])cc1)n1c(C)ccc1C (configuration not stated) | 0 | 0 | 0 | 0 | 0 | - | -
COC(=O)Cc1nnn2c1[C@H](C)[C@@H](OC)c1cccc(Cl)c1-2 | 0 | 0 | - | 0 | 0 | - | -
COC(=O)[C@]12C[C@H](CC(=O)NCc3cccc(C(F)(F)F)c3)C(=O)N(Cc3ccc4c(c3)OCO4)C1=C[C@H](C(C)C)O[C@@H]2C1CC1 | 0 | 0 | - | 20 | 0 | 0 | 0
COc1ccc(C(C)(O)c2nc(-c3cccc(F)c3)cs2)cc1 (configuration not stated) | 0 | 0 | - | 22 | 0 | 0 | 0
CN1C(=O)Cc2cc(S(=O)(=O)N3CCN(c4ccc(Cl)cc4)CC3)ccc21 | 0 | 0 | 0 | 21.0 | 0 | 0 | 0
Cn1c(SCC(=O)NCCc2ccccc2)ncc(C(=O)Nc2ccc(F)cc2)c1=O | 0 | 0 | 0 | 0 | 0 | - | -

Screening results as filed in PubChem.
